Source: PubChem BioAssay
A selection: hits, their analogues and other compounds. The true share with any hit is near 8%.
SW480 rereplic = DNA re-replication induction in SW480 cells; SW480 DNA re-replication, Hoechst DNA content imaging, 48 h; Potency, µM (titrated, usually from 46.1 µM), most hits filed as activators; hit rate 1.8% among 340,000; note: nearly all actives have a fitted effect of over 55% in size
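First, 250 cells per well were seeded. Next, compound or vehicle (23 nL) was pinned in, plates sat 48 hr at 37 C. Finally Hoechst was added for 40 min before fluorescence scanning.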
HT1080NT lethal = kills 2HG-producing HT-1080-NT fibrosarcoma cells. hit rate 1.6% among 360,000. Potency, µM (doses to about 46.1 µM), actives largely listed as cytotoxic. AID 686970. HT-1080-NT fibrosarcoma viability, CellTiter-Glo ATP luminescence, 48 h;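 note: NT is the 2HG producing partner of a matched IDH1 knockdown line; nearly all actives have a fitted effect of over 55% in size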
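Read-out is CellTiter-Glo luminescence after 10 minutes at room temperature, following 48 hours' compound treatment of HT-1080-NT cells (750 cells/well, RPMI, 5% FBS, 37 degrees C).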
HT1080 IDH1KD tx = toxicity to HT-1080 IDH1 knockdown cells (counter line) | Potency, µM (highest dose often 46.1 µM), usual class: cytotoxic | hit rate 2% among 360,000 | AID 686971 | HT-1080 IDH1 knockdown viability, ATP luminescence, 48 h
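After a 2 h attachment period, IDH1KD HT-1080 cells took pin-transferred compound for 48 h at 37 °C; ATP-based luminescence after 10 min room-temperature reagent incubation reported viability.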
KB-V1 cytotox = KB-V1 MDR subline cytotoxicity. KB-V1 MDR cells viability, CellTiter-Glo, 72 h. Potency, µM (top dose mostly 46.1 µM), hits mostly cytotoxic. hit rate 3.4% among 400,000; note: nearly all actives have a fitted effect of over 60% in size
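Cytotoxicity via CellTiter-Glo luminescence after 72 h compound exposure at 37 degrees C. Cells: drug-selected KB-V1 line, DMEM phenol-red free plus 10% FBS. Compounds tested at multiple concentrations; normalized data fitted to concentration-effect curves.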
MCF10A rereplic = DNA re-replication induction in MCF 10a cells | hit rate 2.9% among 350,000 | Potency, µM (series often up to 46.1 µM), most hits filed as activators | MCF 10A DNA re-replication, Hoechst nuclear intensity, 48 h; note: nearly all actives have a fitted effect of over 50% in size
KB-3-1 tox = kills parental KB-3-1 adenocarcinoma cells; Potency, µM (top dose mostly 46.1 µM), hits mostly cytotoxic; KB-3-1 viability, CellTiter-Glo ATP luminescence, 72 h; AID 1347075; hit rate 1.4% among 400,000; note: nearly all actives have a fitted effect of over 60% in size
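72 h, 37 °C compound treatment of KB-3-1 parental cells; CellTiter-Glo added, 10 min, luminescence read. Data corrected against DMSO-only plates and normalized before curve fitting.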
Hits are given with their value; n = inactive; u = inconclusive; x = no result shown. Calls come from the whole dose curve; as a rule, active = well fitted curve in the direction sought with a large enough effect; inconclusive = small, poorly fitted or top-dose-only effect, or another doubt; inactive = no such curve, though single readings can be large; an effect the other way counts as inactive or inconclusive.

SMILES | SW480 rereplic | HT1080NT lethal | HT1080 IDH1KD tx | KB-V1 cytotox | MCF10A rereplic | KB-3-1 tox
Cc1ccccc1OCC(=O)N/N=C/c1ccc2c(c1)OCCO2 | u | n | n | u | 12µM | n
CCOc1ccccc1C(=O)NC(C)c1ccc2c(c1)OCO2 (stereo not drawn) | u | u | u | 9.2µM | u | u
CC(C)(C)c1cc(NC(=O)CCSc2nnc3ccccn23)cc(C(C)(C)C)c1 | u | n | u | 3.66µM | n | n
Cc1ccc(C)c2[nH]c(=O)c(CN(CC3CCCO3)C(=O)NC3CCCCC3)cc12 (stereo not drawn) | n | u | n | 15µM | n | n
COc1ccc(-n2nnnc2SC(C)C(=O)NC2CCCC2)cc1 (stereo not drawn) | n | n | n | n | n | n
Cc1csc(NC(=O)c2cc3c(s2)-c2ccccc2OC3)n1 | n | n | n | n | 15µM | n
CC(OC(=O)c1ccccc1C(=O)N(C)c1ccccc1)C(=O)Nc1ccc(C(N)=O)cc1 (stereo not drawn) | n | n | n | n | n | n
Cc1ccc(OCC(=O)N2CCCC(CCC(=O)N(C)CCc3ccccn3)C2)cc1 (stereo not drawn) | n | n | n | u | n | n
COCCNC(=O)/C(C#N)=C/c1c(N2CCN(C)CC2)nc2c(C)cccn2c1=O | 21µM | n | n | n | n | n
Cc1cc(C)c2c(N)c(C(=O)N/N=C/c3ccccc3)sc2n1 | 13µM | u | n | n | 9.2µM | n
Oc1ccccc1-c1nc(NCCN2CCOCC2)c2ccccc2n1 | u | 21µM | 21µM | 16µM | n | u
CC(NS(=O)(=O)c1ccc2c(c1)oc(=O)n2C)c1ccccc1 (stereo not drawn) | n | n | n | n | n | n
O=C(COc1ccc(S(=O)(=O)NC2CCCCC2)cc1Cl)N1CCN(c2ccccc2)CC1 | n | n | u | 5.8µM | n | n
CCc1cccc2sc(N(CCCN3CCOCC3)C(=O)CS(=O)(=O)c3ccccc3)nc12 | n | n | n | n | n | n
CC(C)CN(C(=O)c1ccc2c(c1)OCCO2)c1c(N)n(Cc2ccccc2)c(=O)[nH]c1=O | n | n | n | n | n | n
CC1CCN(S(=O)(=O)N2CCC(C(=O)NCc3cccs3)CC2)CC1 | n | n | n | 18µM | n | n
O=C(Nc1ccc2ccccc2c1)Nc1nnc(-c2ccccn2)s1 | x | x | x | n | x | u
Cn1cc(S(=O)(=O)N2CCCCC2)cc1C(=O)N1CCN(c2ccccc2F)CC1 | x | x | x | n | x | n
CCCCNCC1C(Oc2ccc(Cl)cc2)C(=O)N1c1ccccc1C (stereo not drawn) | u | u | 23µM | n | u | n
CC1CCC(NC(=O)CN(C)CC(=O)Nc2ccc(F)cc2)CC1 (stereo not drawn) | n | n | n | 23µM | n | n
O=C(Nc1ccc2ccccc2c1)Nc1nnc(C2CCCCC2)s1 | x | x | x | u | x | n
O=C(CCCCn1c(=O)c2ccccc2n(Cc2ccc(Cl)cc2)c1=O)NCc1ccccc1Cl | x | x | x | u | x | n
CCOC(=O)c1ccc(N2C(=O)c3[nH]nc(-c4ccc(OC)cc4)c3C2c2ccc(C)cc2)cc1 (stereo not drawn) | x | x | x | 18µM | x | u
COc1cc(C(=O)NC2CC3CCCC(C2)N3CC(=O)Nc2ccccc2)cc(OC)c1OC (stereo not drawn) | n | n | n | n | n | n
O=C(c1ccc(Br)cc1)c1cc(-c2ccccn2)c(N2CCOCC2)s1 | n | n | n | 4.1µM | u | n
S=c1[nH]nc(-c2ccc3ccccc3n2)n1-c1ccccc1 | n | n | n | 23.1µM | n | n
O=C(NC(=O)c1ccccc1)Nc1ccc(Cl)cn1 | n | n | n | u | n | n
COc1cccc(C(=O)/C(C#N)=N/Nc2cccc(-c3ccnc(C)n3)c2)c1 | n | 26µM | n | u | n | u
COc1cc(C(=O)NCCNc2nc3cc(C)ccc3cc2C#N)cc(OC)c1OC | n | n | n | n | n | n
